Among the test systems are SR leukemia; RPMI-8226 leukemia; OVCAR-8 ovarian; OVCAR-5 ovarian; OVCAR-4 ovarian; SK-OV-3 ovarian; IGROV1 ovarian; OVCAR-3 ovarian; HS 578T breast; NCI/ADR-RES ovarian; T-47D breast; BT-549 breast; MDA-MB-435 melanoma; SW-620 colon; HCT-116 colon; HCC-2998 colon; KM12 colon; MCF7 breast.
Common to all, as to test: NCI-60 one-dose screen, 48 h (100 = growth as untreated, 0 = no growth, -100 = all killed)
Common to all, as to settings: 10 µM unless noted

Compounds without any hit were thinned out: in the full panel of roughly 83,000, 20% have a hit.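 96-well plates, one dose, 48 hours. Percent growth reported; active if below 10.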 A number with no mark means an inactive call. The source made the active and inactive calls.

Consider `C/C(=C(/c1ccccc1)c1ccc(N2C(=O)c3cccc4c(NCc5ccccc5)ccc(c34)C2=O)cc1)c1ccccc1`, for which the growth was 83.6% with SR leukemia; 102% in the experiment with RPMI-8226 leukemia; 95% in the experiment with OVCAR-8 ovarian; 102% in the experiment on OVCAR-5 ovarian; 101% with OVCAR-4 ovarian; 111% in the experiment on SK-OV-3 ovarian. Further, the growth was 94.8% with IGROV1 ovarian; 110% with OVCAR-3 ovarian; 96% in the experiment with HS 578T breast; 97.9% in the experiment with NCI/ADR-RES ovarian; 76% with T-47D breast; 100% in the experiment with BT-549 breast. Moreover, the growth in the experiment on MDA-MB-435 melanoma is 102%; in the experiment on SW-620 colon it was 95.2%; in the experiment with HCT-116 colon it was 87.1%; in the experiment with HCC-2998 colon, 109%; in the experiment on KM12 colon, 91.5%.
On to `Nc1c(C(=O)Nc2cccc3ccccc23)sc2nc3c(cc12)CCCC3`, for which the growth is 9.22% (active) in the experiment with SR leukemia; 28.3% in the experiment on RPMI-8226 leukemia; 33.8% with OVCAR-8 ovarian; 44.7% in the experiment with OVCAR-5 ovarian; 52.7% in the experiment on OVCAR-4 ovarian; 36.8% in the experiment on SK-OV-3 ovarian. Also, the growth in the experiment on IGROV1 ovarian is 45.4%; with OVCAR-3 ovarian it was 2.02% (active); with HS 578T breast it was 27.8%; with NCI/ADR-RES ovarian, 0.722% (active); in the experiment on T-47D breast it was 55.7%; in the experiment on BT-549 breast it was 64.6%. The growth is -63.1% (active) in the experiment with MDA-MB-435 melanoma; 31% with SW-620 colon; 20.6% in the experiment with MCF7 breast; 20.7% in the experiment on HCT-116 colon; 26.7% in the experiment with HCC-2998 colon; 26.7% in the experiment with KM12 colon.
For `Fc1ccc(Nc2ccc3c(OCCCN4CCOCC4)cccc3n2)cc1F`, the growth was 28% in the experiment on SR leukemia; 41.3% with RPMI-8226 leukemia; 117% in the experiment with OVCAR-8 ovarian; 67.8% in the experiment with OVCAR-5 ovarian; 79% with OVCAR-4 ovarian; 96.9% in the experiment with SK-OV-3 ovarian. The growth in the experiment on IGROV1 ovarian was 82.4%; in the experiment with OVCAR-3 ovarian, 85.8%; in the experiment on HS 578T breast it was 67.5%; in the experiment on NCI/ADR-RES ovarian it was 76.9%; with T-47D breast, 78%; with BT-549 breast, 86.1%. Further, the growth in the experiment on MDA-MB-435 melanoma is 78.7%; in the experiment with SW-620 colon it was 47.6%; in the experiment with MCF7 breast, 61.3%; in the experiment with HCT-116 colon, 78.5%; in the experiment on KM12 colon it was 16.1%.
As to `CN1CCN(CCOc2ccc(-c3cnc4c(-c5cccc(F)c5)cnn4c3)cc2)CC1`, the growth in the experiment on SR leukemia is -12.8% (active); in the experiment on RPMI-8226 leukemia it was 31.7%; in the experiment on OVCAR-8 ovarian, 69.8%; with OVCAR-5 ovarian, 84.6%; with OVCAR-4 ovarian it was 65.5%; with SK-OV-3 ovarian it was 106%. Further, the growth was 63.8% in the experiment with IGROV1 ovarian; 56.1% in the experiment with OVCAR-3 ovarian; 77.6% with HS 578T breast; 72.8% with NCI/ADR-RES ovarian; 56.9% with T-47D breast; 92.8% with BT-549 breast. Besides, the growth with MDA-MB-435 melanoma was -47.8% (active); in the experiment on SW-620 colon, -28.7% (active); in the experiment on MCF7 breast, 37.4%; with HCT-116 colon, 23.9%; in the experiment on KM12 colon it was 11.4%.
`O=S(=O)(NCCNc1cc(-c2cn(-c3ccccc3)nc2-c2cccc(O)c2)ccn1)c1ccc(Br)cc1`: the growth in the experiment on SR leukemia was 5.3% (active); in the experiment on RPMI-8226 leukemia, 13%; in the experiment on OVCAR-8 ovarian, 25%; in the experiment with OVCAR-5 ovarian it was 50%; in the experiment with OVCAR-4 ovarian it was 40.7%; in the experiment on SK-OV-3 ovarian it was 45.8%. Further, the growth with IGROV1 ovarian is 49.6%; with OVCAR-3 ovarian, 34.7%; with HS 578T breast it was 24.8%; in the experiment with NCI/ADR-RES ovarian, 25.5%; in the experiment on T-47D breast, 10.5%; with BT-549 breast, 45.6%. For the same compound, the growth was 22.4% with MDA-MB-435 melanoma; 32.4% with SW-620 colon; 13% in the experiment with MCF7 breast; 24% with HCT-116 colon; 17.3% in the experiment on KM12 colon.
With `Fc1ccc(NCc2nnc(-c3ccc(Cl)cc3)o2)cc1`, the growth is 71.1% with SR leukemia; 54.1% in the experiment with RPMI-8226 leukemia; 79.9% in the experiment with OVCAR-8 ovarian; 86.9% with OVCAR-5 ovarian; 69.2% in the experiment with OVCAR-4 ovarian; 81.5% in the experiment with SK-OV-3 ovarian. Besides, the growth in the experiment with IGROV1 ovarian is 51.6%; in the experiment with OVCAR-3 ovarian, 79.6%; in the experiment on HS 578T breast, 84.6%; in the experiment with NCI/ADR-RES ovarian, 90.6%; with T-47D breast, 57%; in the experiment on BT-549 breast, 77.8%. Besides, the growth is 94.8% with MDA-MB-435 melanoma; 90.4% in the experiment with SW-620 colon; 55.2% in the experiment with MCF7 breast; 53.7% with HCT-116 colon; 98% in the experiment on HCC-2998 colon; 84.8% in the experiment on KM12 colon.
For `Cc1cc(N(CCCNc2ccnc3cc(Cl)ccc23)Cc2ccco2)nc(N2CCN(C)CC2)n1`, the growth in the experiment with SR leukemia is -16.7% (active); in the experiment with RPMI-8226 leukemia, 3.87% (active); in the experiment with OVCAR-8 ovarian it was 55.4%; in the experiment with OVCAR-5 ovarian, 73.9%; in the experiment with OVCAR-4 ovarian, 57%; with SK-OV-3 ovarian, 98%. The growth is 38.5% with IGROV1 ovarian; 56.6% in the experiment on OVCAR-3 ovarian; 67.6% with HS 578T breast; 59.8% in the experiment with NCI/ADR-RES ovarian; 23.6% in the experiment with T-47D breast; 50.2% with BT-549 breast. The growth is -5.06% (active) with MDA-MB-435 melanoma; 33.6% in the experiment on SW-620 colon; 29% in the experiment on MCF7 breast; 28.3% with HCT-116 colon; 86.9% in the experiment with HCC-2998 colon; 63.3% in the experiment on KM12 colon.
For `C=COCCCCCCCCCCCCCCCCCC`, the growth with SR leukemia was 94.6%; in the experiment with RPMI-8226 leukemia, 115%; with OVCAR-8 ovarian, 96.5%; in the experiment on OVCAR-5 ovarian it was 106%; with OVCAR-4 ovarian it was 109%; in the experiment on SK-OV-3 ovarian it was 103%. Besides, the growth was 118% with IGROV1 ovarian; 92.6% in the experiment with OVCAR-3 ovarian; 89.3% in the experiment on HS 578T breast; 98.9% with NCI/ADR-RES ovarian; 114% in the experiment on T-47D breast; 103% in the experiment on BT-549 breast. Besides, the growth with MDA-MB-435 melanoma was 114%; with SW-620 colon, 104%; with HCT-116 colon it was 103%; in the experiment with HCC-2998 colon, 99.3%; in the experiment with KM12 colon, 92.8%.

Values taken from PubChem BioAssay (NCI).
